Test results published in PubChem BioAssay (EPA / NIEHS).
Where “and” joins values, the source holds several entries; their conditions need not be identical. Equal entries are not always repeated. Records with an inconclusive call do not appear. More than one record can exist for a structure, and the calls need not agree. Calls of active or inactive are those of the source. The calls were made as follows, unless noted: active = hit-call score of the fitted dose curve at least 0.9, where 1 is the maximum; inactive = score below 0.9.

Legend:
[1] = CCTE_Mundy_HCI_Cortical_NOG_BPCount: CCTE's Neurite Outgrowth Assay in rat cortical cells for Branch Point Count, Mundy Lab (AID 2284237);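 as to AC50: branch points counted about two days after chemical exposure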
In short: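 Measured 50.33 h after dosing, this morphology endpoint uses rat primary cortical cultures labelled for betaIII-tubulin. Branch points are quantified by high-content imaging, with DMSO as negative control and baseline.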

[2] = read-out: Collagen I, COL1A1 (gene 1277); test: BSK_MyoF_CollagenI: BioMAP Diversity Plus: MyoF Assay for Collagen I Biomarker Activity (AID 2284238); settings: primary human lung fibroblasts
In short: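 Lung fibroblasts (human primary) dosed, 24 h; Collagen I by ELISA; positive-direction fit vs DMSO control. Parallel SRB total-protein staining (0.1% SRB, 10% TCA fixation, 560 nm) flags overt cytotoxicity.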

[3] = read-out: Collagen III, COL3A1 (gene 1281); test: BSK_MyoF_CollagenIII: BioMAP Diversity Plus: MyoF Assay for Collagen III Biomarker Activity (AID 2284239); settings: primary human lung fibroblasts
In short: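 ELISA read-out of collagen III from human lung fibroblasts after 24 h of chemical treatment. The DMSO control served as negative control and baseline, with values fitted in the positive direction.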

[4] = CCTE_Mundy_HCI_hNP1_Casp3_7: CCTE's Caspase-Glo 3/7 Assay in human neuroprogenitor cells for Apoptosis, Mundy Lab (AID 2284240)
In short: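 Neuroepithelial-lineage stem cells from WA09 embryonic cells were treated with chemicals after 40–44 h of culture. Twenty-four hours later, caspase-3/7 activation was detected luminescently after a 30 min room-temperature reagent step, with DMSO as baseline.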

[5] = CCTE_Mundy_HCI_hNP1_CellTiter: CCTE's Cell Titer-Glo 2 Assay in human neuroprogenitor cells for Viability, Mundy Lab (AID 2284241; active = hit-call score of the fitted dose curve at least 0.9, where 1 is the maximum;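 as to AC50: a hit is a drop in ATP luminescence versus DMSO meaning reduced viability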)
In short: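 Measures ATP content in human neural progenitors derived from WA09 embryonic cells. Read-out at 26.5 hours after dosing, with DMSO serving as the negative control and baseline.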

[6] = CCTE_Mundy_HCI_Cortical_Synap_Neur_Matur_NeuronCount: CCTE's Synaptogenesis and Neurite Maturation Assay in rat cortical cells for Neuron Count, Mundy Lab (AID 2284242; active = hit-call score of the fitted dose curve at least 0.9, where 1 is the maximum;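 as to AC50: hits reduce neuron count versus DMSO baseline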)
In short: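 Neuron number was scored by automated high-content imaging of Hoechst- and MAP2-labelled rat primary cortical cells. Glial growth was arrested with AraC at DIV 5, compounds were applied from DIV 7, and cultures ended at DIV 12.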

[7] = read-out: Interleukin 17F (IL17F), IL17F (gene 112744); test: BSK_BT_xIL17F: BioMAP Diversity Plus: BT Assay for Interleukin 17F (IL17F) Biomarker Activity (AID 2284243); settings: primary human B cells with PBMC
In short: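 Compound was added to co-cultures of human B cells and PBMC. After 24 hours, IL-17F released into the medium was measured with LumineX xMAP technology. Responses were then fitted upward relative to DMSO.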

[8] = read-out: Actin alpha 1 (ACTA1), ACTA1 (gene 58); test: BSK_MyoF_ACTA1: BioMAP Diversity Plus: MyoF Assay for Actin alpha 1 (ACTA1) Biomarker Activity (AID 2284244); settings: primary human lung fibroblasts
In short: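 Lung fibroblasts, human primary, 24 h compound exposure → a-SMA ELISA. Positive-direction fit vs DMSO control.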

[9] = read-out: Interleukin 2 (IL2), IL2 (gene 3558); test: BSK_BT_xIL2: BioMAP Diversity Plus: BT Assay for Interleukin 2 (IL2) Biomarker Activity (AID 2284245); settings: primary human B cells with PBMC
In short: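 B cell + PBMC co-culture (human primary), compound added, 24 h incubation; secreted IL-2 measured multiplexed on Luminex xMAP; gain-of-signal fit vs DMSO.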

[10] = read-out: Basic fibroblast growth factor (bFGF), FGF2 (gene 2247); test: BSK_MyoF_bFGF: BioMAP Diversity Plus: MyoF Assay for Basic fibroblast growth factor (bFGF) Biomarker Activity (AID 2284246); settings: primary human lung fibroblasts
In short: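 ELISA-measured bFGF level serves as the read-out, taken 24 h after chemical dosing of human lung fibroblasts. Values represent signal gain over the DMSO negative control.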

## O=[N+]([O-])c1cc(C(F)(F)F)c(Cl)c([N+](=O)[O-])c1Nc1ncc(C(F)(F)F)cc1Cl
[1]
  AC50: 740 nM (active)
[2]
  AC50: 2.52 µM (active)
[3]
  AC50: 2.72 µM (active)
[4]
  AC50: 2.95 µM (active)
[5]
  AC50: 2.4 µM (active)
[6]
  AC50: 0.717 µM (active)
[7]
  AC50: 1.35 µM (active)
[8]
  AC50: 2.27 µM (active)
[9]
  AC50: 3.34 µM (active)
[10]
  AC50: 3.75 µM (active)

## CCOP(=S)(OCC)Oc1ccc2c(C)c(Cl)c(=O)oc2c1
[1]
  AC50: 86400 nM (active)
[4]
  AC50: 73.8 µM (active)
[5]
  AC50: 38.6 µM (active)
[6]
  outcome: inactive

## CON=C(C(=O)OC)c1ccccc1CON=C(C)c1cccc(C(F)(F)F)c1
[1]
  AC50: 929 nM (active)
[4]
  AC50: 50 µM (active)
[5]
  AC50: 50 µM (active)
[6]
  AC50: 0.293 µM (active)

## CCOP(=S)(OCC)SCCSCC
[1]
  outcome: inactive
[4]
  outcome: inactive
[6]
  outcome: inactive

## CC1=NNC(=O)N(/N=C/c2cccnc2)C1
[1]
  outcome: inactive
[4]
  outcome: inactive

## COP(=O)(OC)OC(Br)C(Cl)(Cl)Br (stereo not drawn)
[1]
  AC50: 30.4 µM (active) and 22.1 µM (active)
[4]
  AC50: 11.9 µM (active)
  outcome: inactive
[5]
  AC50: 17.8 µM (active) and 85 µM (active)
[6]
  AC50: 26.1 µM (active)
  outcome: inactive

## COP(=O)(OC)C(O)C(Cl)(Cl)Cl (stereo not drawn)
[1]
  outcome: inactive
[4]
  AC50: 15.5 µM (active)
[5]
  outcome: inactive
[6]
  AC50: 50 µM (active)

## CCOC(=O)CC(SP(=O)(OC)OC)C(=O)OCC (stereo not drawn)
[1]
  outcome: inactive
[4]
  outcome: inactive
[5]
  outcome: inactive

## CCOP(=O)(OCC)Oc1cc(C)nc(C(C)C)n1
[1]
  outcome: inactive
[4]
  outcome: inactive
[5]
  outcome: inactive

## CN1COCN(Cc2cnc(Cl)s2)C1=N[N+](=O)[O-]
[1]
  outcome: inactive
[4]
  outcome: inactive
[5]
  outcome: inactive
[6]
  outcome: inactive

## CN(C)[C@@H]1C(=O)C(C(N)=O)=C(O)[C@@]2(O)C(=O)C3=C(O)c4c(O)cccc4[C@@](C)(O)[C@H]3[C@H](O)[C@@H]12
[1]
  outcome: inactive
[2]
  outcome: inactive
[3]
  outcome: inactive
[4]
  AC50: 25.2 µM (active)
[5]
  outcome: inactive
[6]
  AC50: 86.1 µM (active)
[7]
  outcome: inactive
[8]
  outcome: inactive
[9]
  outcome: inactive
[10]
  outcome: inactive

## CCCSP(=O)(OCC)Oc1ccc(Br)cc1Cl (stereo not drawn)
[1]
  outcome: inactive
[4]
  outcome: inactive
[5]
  outcome: inactive
[6]
  outcome: inactive

## C=C(C)[C@H]1Cc2c(ccc3c2O[C@@H]2COc4cc(OC)c(OC)cc4[C@@H]2C3=O)O1
[1]
  AC50: 17.5 nM (active)
[5]
  AC50: 0.159 µM (active)

## CCOP(=S)(OCC)Oc1cc(C)nc(C(C)C)n1
[1]
  AC50: 110 nM (active)
[4]
  outcome: inactive
[6]
  outcome: inactive

## CC[C@H](C)[C@H]1O[C@]2(C=C[C@@H]1C)C[C@@H]1C[C@@H](C/C=C(\C)[C@@H](O[C@H]3C[C@H](OC)[C@@H](O[C@H]4C[C@H](OC)[C@@H](NC)[C@H](C)O4)[C@H](C)O3)[C@@H](C)/C=C/C=C3\CO[C@@H]4[C@H](O)C(C)=C[C@@H](C(=O)O1)[C@]34O)O2
[1]
  AC50: 883 nM (active) and 1.53 µM (active)
[4]
  AC50: 14.3 µM (active) and 3.62 µM (active)
[5]
  AC50: 1.3 µM (active)
[6]
  AC50: 672 nM (active) and 1.14 µM (active)

## CCOP(=S)(OCC)Oc1ccc([N+](=O)[O-])cc1
[1]
  AC50: 24700 nM (active)
[4]
  outcome: inactive
[6]
  outcome: inactive

## CCCSP(=O)(OCC)SCCC
[1]
  outcome: inactive
[4]
  outcome: inactive
[5]
  outcome: inactive
[6]
  AC50: 3.79 µM (active)
  outcome: inactive

## CC(C)N(C(=O)SCC(Cl)=C(Cl)Cl)C(C)C
[1]
  outcome: inactive
[4]
  outcome: inactive
[5]
  outcome: inactive
[6]
  AC50: 24.6 µM (active)

## CSC1=N[C@@](C)(c2ccccc2)C(=O)N1Nc1ccccc1
[1]
  outcome: inactive
[4]
  outcome: inactive
[5]
  outcome: inactive

## CCOP(=O)(SC(C)CC)N1CCSC1=O (stereo not drawn)
[1]
  outcome: inactive
[4]
  outcome: inactive
[5]
  outcome: inactive

## CCOP(=O)(NC(C)C)Oc1ccc(SC)c(C)c1 (stereo not drawn)
[1]
  outcome: inactive
[4]
  outcome: inactive
[5]
  AC50: 51 µM (active)
[6]
  outcome: inactive

## CC(=NC#N)N(C)Cc1ccc(Cl)nc1
[1]
  outcome: inactive
[4]
  outcome: inactive
[5]
  outcome: inactive

## CCCCSP(=O)(SCCCC)SCCCC
[1]
  AC50: 84.4 µM (active) and 76 µM (active)
[4]
  AC50: 35.8 µM (active) and 32.8 µM (active)
[5]
  AC50: 66.9 µM (active)
[6]
  AC50: 86 µM (active) and 24.4 µM (active)

## CCOP(=S)(Oc1cnc(C(C)(C)C)nc1)OC(C)C (stereo not drawn)
[1]
  AC50: 22800 nM (active)
  outcome: inactive
[4]
  AC50: 91.4 µM (active)
  outcome: inactive
[5]
  outcome: inactive
[6]
  AC50: 20.1 µM (active)
  outcome: inactive

## CCOP(=S)(OCC)OC(Cl)C(Cl)(Cl)Cl (stereo not drawn)
[1]
  AC50: 50 µM (active) and 28.7 µM (active)
[4]
  AC50: 50.5 µM (active)
  outcome: inactive
[5]
  AC50: 78.1 µM (active) and 88.7 µM (active)
[6]
  AC50: 21.8 µM (active)
  outcome: inactive
